# Test results as given in PubChem BioAssay.
# The source made the active and inactive calls. Unless noted, how the calls were made is not given here.
# Columns and labels:
# [1] = test system: Wnt5a (protein binding on small-molecule microarray); experiment: small molecules binding Wnt5a protein – biophysical, small-molecule microarray, 635/667 nm fluorescence, primary screen (AID 1142); details: 635 nm fluorescence, higher = more signal;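 further: fluorescence read at 667 nm with signal to noise per printed feature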
# [2] = ATP-based viability of Huh7 replicon cells – cell-based, CellTiter-Glo luminescence, basal, 48 h, cytotoxicity control for HCV replication inhibitor project, primary screen (AID 1143); details: higher = more signal, called active from +8 up or from −8 down;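 further: Huh7 hepatoma cells carrying a hepatitis C replication reporter with no stimulus; test concentration not given here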
# [3] = Pseudomonas biofilm growth suppression – PAO1 strain, BacTiter-Glo luminescence, LB-PBS, primary screen (AID 1144); details: P. aeruginosa PAO1 biofilm, 12 h, higher = more signal
# [4] = basal CRE-LacZ reporter activity in PC12 – cell-based, unstimulated, primary screen (AID 1145); details: no forskolin, luminescence, 4.5 h, higher = more signal, called active from +8 up or from −8 down
# [5] = forskolin-driven CRE-LacZ activity in PC12 – cell-based, CRE-LacZ reporter, forskolin-stimulated, primary screen (AID 1146); details: luminescence, 4.5 h, higher = more signal, called active from +8 up or from −8 down;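 further: PC12 cells with 6xCRE LacZ reporter stimulated by forskolin 10 µM; beta-galactosidase reporter signal reflecting CREB driven transcription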
# [6] = target: Streptavidin (Streptomyces avidinii) (UniProt P22629); experiment: compounds binding control protein streptavidin – biophysical, small-molecule microarray, 635/667 nm fluorescence, artefact control for SMM compound annotation, primary screen (AID 1147); details: higher = more signal;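 further: signal reflects streptavidin binding to arrayed compounds as a control protein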
# [7] = probe aInhba binding on compound microarray – biochemical, small-molecule microarray, 635/667 nm fluorescence, primary screen (AID 1148); details: higher = more signal;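 further: score merges 667nm spot fluorescence with signal-to-noise for antibody binding to printed compounds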
# Torsin-1A (Homo sapiens) [8] = target: Torsin-1A (Homo sapiens) (UniProt O14656); experiment: TOR1A wild-type binding on microarray – cell lysate, small-molecule microarray, lysate, 635/667 nm, primary screen (AID 1149); details: COS7 hTOR1A-WT lysate, 635 nm fluorescence, higher = more signal
# Torsin-1A (Homo sapiens) [9] = target: Torsin-1A (Homo sapiens) (UniProt O14656); experiment: torsin A mutant lysate binding on microarrays – cell lysate, small-molecule microarray, COS7 lysate, 635/667 nm fluorescence, primary screen (AID 1150); details: COS7 hTOR1A mutant lysate, 635 nm fluorescence, higher = more signal;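 further: score pools 667 nm emission and signal to noise measuring lysate protein binding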
# [10] = test system: Sonic hedgehog protein (Shh); experiment: Sonic hedgehog microarray binding compounds – biochemical, small-molecule microarray, 635/667 nm fluorescence, primary screen (AID 1151); details: 635 nm fluorescence, higher = more signal;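 further: Shh protein binding to compounds spotted on small-molecule microarray slides; score combines spot fluorescence intensity with signal-to-noise across triplicate slides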
# [11] = optical density shifts of acrAB sulA E. coli – strain DRC41, OD650, 48 h, E. coli filamentation inducer project, primary screen (AID 1152); details: higher = more signal, called active from +8 up or from −8 down;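 further: E. coli MC1000 strain DRC41 lacking acrAB efflux pump and sulA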
# [12] = probe aLefty1 binding on compound microarray – biochemical, small-molecule microarray, 635/667 nm fluorescence, primary screen (AID 1153); details: higher = more signal;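 further: score merges spot fluorescence with signal-to-noise ratio from the scanned slide images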
# [13] = plasmodial surface anion channel blockers, osmotic lysis – cell-based, P. falciparum Indochina, OD700, 1 h, primary screen (AID 1154); details: P. falciparum Indochina infected RBC osmotic lysis, higher = more signal, called active from +8 up or from −8 down
# [14] = plasmodial surface anion channel blockers, osmotic lysis – cell-based, P. falciparum Indochina, OD700, 2 h, primary screen (AID 1155);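 further: lysis reports solute entry through the parasite surface anion channel PSAC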; details: P. falciparum Indochina infected erythrocytes, higher = more signal, called active from +8 up or from −8 down
# [15] = changes in parasitized red cell lysis, either direction – P. falciparum Indochina, OD700, 3 h, PSAC antagonist project, primary screen (AID 1156); details: P. falciparum-infected erythrocytes, osmotic lysis, higher = more signal, called active from +8 up or from −8 down
# [16] = plasmodial surface anion channel blockers, osmotic lysis – cell-based, P. falciparum Indochina, OD700, 18 h, primary screen (AID 1157); details: P. falciparum Indochina infected erythrocytes, osmotic lysis OD700, 18 h; higher = more signal, called active from +8 up or from −8 down
# [17] = S6 kinase pathway phospho-S6 level changes – cell-based, A549, cytoblot, luminescence, serum-stimulated, primary screen (AID 1158); details: 5 h, higher = more signal;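 further: serum-stimulated A549 lung adenocarcinoma cells; signal is phosphorylated S6 detected by cytoblot immunostaining with HRP secondary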
# [18] = target: NADPH oxidase 2 (Homo sapiens) (UniProt P04839); experiment: compounds shifting NOX2 Amplex Red fluorescence – cell-based, HEK293-NOX2, PMA-stimulated, NOX inhibitor project, primary screen (AID 1159); details: 45 min, higher = more signal, called active from +8 up or from −8 down; further: test concentration not given here
# [19] = target: NADPH oxidase 4 (Homo sapiens) (UniProt Q9NPH5); experiment: compounds shifting NOX4 Amplex Red fluorescence – cell-based, HEK293-NOX4, tetracycline-induced, NOX inhibitor project, primary screen (AID 1160); details: HEK293-NOX4, Amplex Red H2O2 fluorescence, 45 min; higher = more signal, called active from +8 up or from −8 down
# [20] = target: NADPH oxidase 5 (Homo sapiens) (UniProt Q96PH1); experiment: compounds shifting NOX5 Amplex Red fluorescence – cell-based, HEK293-NOX5, NOX inhibitor project, primary screen (AID 1161); details: HEK293-NOX5, ionomycin, 45 min, higher = more signal
# NADPH oxidase 5 (Homo sapiens), sequence (Q96PH1 whole entry, looked up): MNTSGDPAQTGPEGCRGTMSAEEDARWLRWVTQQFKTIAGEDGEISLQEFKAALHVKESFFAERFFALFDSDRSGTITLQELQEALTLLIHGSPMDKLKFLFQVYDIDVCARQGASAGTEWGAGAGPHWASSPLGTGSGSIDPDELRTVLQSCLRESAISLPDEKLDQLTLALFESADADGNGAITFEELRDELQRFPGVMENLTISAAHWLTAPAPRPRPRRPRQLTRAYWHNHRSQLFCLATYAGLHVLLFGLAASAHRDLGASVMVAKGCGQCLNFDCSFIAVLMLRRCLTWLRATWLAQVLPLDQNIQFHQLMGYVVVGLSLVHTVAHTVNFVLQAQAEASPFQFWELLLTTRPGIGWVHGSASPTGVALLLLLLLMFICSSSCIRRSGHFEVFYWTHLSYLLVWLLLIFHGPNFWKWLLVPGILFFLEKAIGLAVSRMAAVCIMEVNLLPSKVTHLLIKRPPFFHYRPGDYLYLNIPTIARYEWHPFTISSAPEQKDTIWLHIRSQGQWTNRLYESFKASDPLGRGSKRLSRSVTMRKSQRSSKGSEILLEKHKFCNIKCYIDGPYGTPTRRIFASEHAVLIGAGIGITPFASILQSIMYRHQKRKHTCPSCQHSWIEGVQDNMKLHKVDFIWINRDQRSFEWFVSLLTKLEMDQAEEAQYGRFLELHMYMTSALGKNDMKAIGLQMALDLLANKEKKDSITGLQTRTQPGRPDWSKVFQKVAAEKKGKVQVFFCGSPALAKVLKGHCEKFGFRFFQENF
# NADPH oxidase 4 (Homo sapiens), sequence (Q9NPH5 whole entry, looked up): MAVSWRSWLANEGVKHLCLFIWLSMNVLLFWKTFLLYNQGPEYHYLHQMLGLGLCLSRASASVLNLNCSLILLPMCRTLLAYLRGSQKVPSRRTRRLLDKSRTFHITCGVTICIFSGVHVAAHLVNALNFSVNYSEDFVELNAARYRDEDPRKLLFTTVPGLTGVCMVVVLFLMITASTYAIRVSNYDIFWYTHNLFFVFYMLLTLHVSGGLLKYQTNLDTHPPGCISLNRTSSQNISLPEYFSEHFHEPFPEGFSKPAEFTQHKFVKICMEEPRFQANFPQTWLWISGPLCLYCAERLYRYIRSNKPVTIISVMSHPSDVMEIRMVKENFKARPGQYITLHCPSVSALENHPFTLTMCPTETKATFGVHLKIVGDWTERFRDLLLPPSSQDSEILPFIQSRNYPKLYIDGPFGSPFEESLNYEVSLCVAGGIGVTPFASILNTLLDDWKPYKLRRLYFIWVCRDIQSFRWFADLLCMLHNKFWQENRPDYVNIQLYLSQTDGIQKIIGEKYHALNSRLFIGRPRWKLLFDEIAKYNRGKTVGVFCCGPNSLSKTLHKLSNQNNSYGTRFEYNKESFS
# Streptavidin (Streptomyces avidinii), sequence (P22629 whole entry, looked up): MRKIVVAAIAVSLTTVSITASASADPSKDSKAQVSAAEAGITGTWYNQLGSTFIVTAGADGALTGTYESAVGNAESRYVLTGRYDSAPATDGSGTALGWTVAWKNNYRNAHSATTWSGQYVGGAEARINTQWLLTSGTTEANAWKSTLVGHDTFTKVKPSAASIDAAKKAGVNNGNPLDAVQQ
# Torsin-1A (Homo sapiens), sequence (O14656 whole entry, looked up): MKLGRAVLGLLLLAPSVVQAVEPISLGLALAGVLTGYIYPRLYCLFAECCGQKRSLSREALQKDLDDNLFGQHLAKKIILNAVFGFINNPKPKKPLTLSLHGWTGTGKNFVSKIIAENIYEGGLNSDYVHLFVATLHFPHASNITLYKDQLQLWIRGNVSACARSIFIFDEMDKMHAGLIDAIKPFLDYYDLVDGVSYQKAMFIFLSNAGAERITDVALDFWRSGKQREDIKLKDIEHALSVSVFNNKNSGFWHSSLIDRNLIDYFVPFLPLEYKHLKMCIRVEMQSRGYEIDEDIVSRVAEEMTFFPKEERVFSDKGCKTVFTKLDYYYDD
# NADPH oxidase 2 (Homo sapiens), sequence (P04839 whole entry, looked up): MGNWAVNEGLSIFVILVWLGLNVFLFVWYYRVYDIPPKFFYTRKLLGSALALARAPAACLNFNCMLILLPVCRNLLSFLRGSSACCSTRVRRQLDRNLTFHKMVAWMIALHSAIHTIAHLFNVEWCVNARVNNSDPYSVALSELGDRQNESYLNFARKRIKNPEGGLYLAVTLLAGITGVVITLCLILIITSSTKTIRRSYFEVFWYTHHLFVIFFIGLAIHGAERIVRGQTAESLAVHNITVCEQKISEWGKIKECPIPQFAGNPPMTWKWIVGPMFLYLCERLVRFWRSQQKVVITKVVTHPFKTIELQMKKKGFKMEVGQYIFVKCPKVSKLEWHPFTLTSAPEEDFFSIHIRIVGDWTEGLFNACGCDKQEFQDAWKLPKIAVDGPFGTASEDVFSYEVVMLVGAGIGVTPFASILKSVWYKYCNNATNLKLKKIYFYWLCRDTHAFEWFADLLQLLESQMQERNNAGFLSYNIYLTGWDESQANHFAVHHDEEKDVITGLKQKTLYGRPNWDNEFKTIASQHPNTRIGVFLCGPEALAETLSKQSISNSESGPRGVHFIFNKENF
SMILES,composite z-score [1],z-score [2],z-score [3],z-score [4],z-score [5],composite z-score [6],composite z-score [7],composite z-score (Torsin-1A (Homo sapiens) [8]),composite z-score (Torsin-1A (Homo sapiens) [9]),composite z-score [10],z-score [11],composite z-score [12],z-score [13],z-score [14],z-score [15],z-score [16],z-score [17],z-score [18],z-score [19],z-score [20]
CC(CCN1CCCc2nc(C)c(C)cc21)=NOC(C)CN1CCCCc2nc(C)c(C)cc21 (stereo not given),0.277,-0.466 (inactive),-0.624 (inactive),-0.31 (inactive),0.527 (inactive),0.666,0.0074,-0.109,0.631,1.05,-0.702 (inactive),0.123,2.12 (inactive),0.193 (inactive),0.564 (inactive),0.415 (inactive),-0.775,-0.397 (inactive),-1.71 (inactive),-0.496
COC(=O)CC=C[C@@H](C)[C@@H](C=NO[C@@H]1O[C@H](COC(C)=O)[C@@H](OC(C)=O)[C@H](OC(C)=O)[C@H]1OC(C)=O)NS(=O)(=O)c1ccc(C)cc1,-0.0003,0.0322 (inactive),-0.202 (inactive),7.64 (inactive),1.02 (inactive),-0.909,0.0086,0.514,0.311,0.629,-0.673 (inactive),-0.397,0.683 (inactive),0.54 (inactive),1.1 (inactive),0.294 (inactive),-0.448,0.837 (inactive),0.968 (inactive),0.569
C=CC1=C[C@H](O)[C@@H]2O[C@@H]2C12OCCCO2,0.398,0.17 (inactive),0.658 (inactive),-0.0732 (inactive),0.197 (inactive),0.281,-0.0695,0.468,0.752,-0.262,0.104 (inactive),-0.275,-0.179 (inactive),0.191 (inactive),-0.264 (inactive),-0.121 (inactive),-0.495,-1.11 (inactive),0.617 (inactive),0.629
C#CCCCON=C1C[C@@H](O)[C@@H](O)[C@@H]2[C@@H]3C(=O)N(C(C)(C)C)C(=O)[C@@H]3CC[C@@H]12,0.0416,0.536 (inactive),0.945 (inactive),0.785 (inactive),0.262 (inactive),0.0462,-0.0762,-0.196,0.348,-1.22,-0.441 (inactive),0.308,3.54 (inactive),1.28 (inactive),0.158 (inactive),0.305 (inactive),0.929,0.934 (inactive),1.27 (inactive),-0.106
COc1ccc(COC(=O)NN=C2C[C@@H](O)[C@@H](O)[C@@H]3[C@@H]4C(=O)N(c5ccc(F)cc5F)C(=O)[C@@H]4CC[C@H]23)cc1,0.118,-1.64 (inactive),-0.597 (inactive),-1.02 (inactive),0.454 (inactive),1.19,-0.0719,-0.309,0.627,-1.52,-0.544 (inactive),0.545,30.2 (active),4.98 (inactive),2.52 (inactive),1.24 (inactive),-0.434,-0.407 (inactive),-0.481 (inactive),-0.876
COc1ccc(O[C@@H]2[C@H](O)CO[C@@H]2C=Cc2ccccc2)cc1,0.059,-2.79 (inactive),-0.828 (inactive),-0.613 (inactive),-0.736 (inactive),-0.0696,-0.128,-0.071,0.55,0.503,-1.74 (inactive),0.417,5.53 (inactive),-0.0327 (inactive),1.23 (inactive),-0.66 (inactive),1.49,0.561 (inactive),-0.92 (inactive),-2.07
O=C(NN=C1C[C@@H](O)[C@@H](O)[C@@H]2[C@@H]3C(=O)N(C[C@@H]4CCCO4)C(=O)[C@@H]3CC[C@H]12)OCc1ccccc1,-0.222,0.348 (inactive),0.458 (inactive),-0.834 (inactive),-0.105 (inactive),0.281,-0.341,0.146,0.219,-0.824,0.801 (inactive),0.318,1.35 (inactive),0.278 (inactive),0.284 (inactive),0.404 (inactive),-0.249,-0.92 (inactive),0.0865 (inactive),-0.165
CCOC(=O)[C@H](CC(C)C)NC(=O)CCC1CC(OC(=O)NCCc2ccc(F)cc2)CC2(CCCC(COC(=O)NCCC(C)C)O2)O1 (stereo not given in full),-0.0436,-0.439 (inactive),0.288 (inactive),0.91 (inactive),-0.457 (inactive),2.06,-0.0963,-0.239,0.204,0.318,-1.14 (inactive),0.0451,6.28 (inactive),0.267 (inactive),0.0542 (inactive),0.0517 (inactive),-0.326,1.26 (inactive),-1.27 (inactive),-0.8
COc1cccc([C@H]2Oc3ccc(OC)cc3C(=NOC[C@@H](O)[C@H]3O[C@@H]4OC(C)(C)O[C@@H]4[C@H]3O)[C@@H]2O)c1,0.205,-2.83 (inactive),1.12 (inactive),2.02 (inactive),0.0487 (inactive),-0.311,-0.105,0.0929,0.339,0.303,-0.0985 (inactive),-0.387,5.05 (inactive),0.458 (inactive),-0.128 (inactive),0.537 (inactive),-0.512,-0.895 (inactive),-0.776 (inactive),-0.23
